ChEMBL document CHEMBL3988442, “University of Dundee, Small-Polar-MMV Screening Library” (2021)
Hit rate of the full screen: of about 48,000 compounds, about 13,000 (27%) showed an effect of 50% or more. This is one part of the list.

The compounds below were run on Wolbachia pipientis (assay: Anti-Wolbachia Cell-Based Screen). Conditions: 5 µM.
Assay type: functional
Design: scale not given: in the data most compounds retested in dose-response had high values

Going from CCCc1n[nH]c(C2CN(Cc3nnc(C4CC4)n3C)CCO2)n1 (configuration not stated) to CCn1cc(CN2CCC(c3nnc(CN(C)C)n3CC)CC2)cn1, the “Percent Effect” value rises from -1.998% to -1.722%.

First: COCCO[C@H]1CCN(C(=O)c2cnoc2C)[C@H]1Cc1cnn(C)c1
Second: Cn1cc(CN2CCC(c3[nH]ncc3S(C)(=O)=O)C2)cn1 (configuration not stated)
The “Percent Effect” value of the first is lower: -37.67% for the first, 89.03% for the second.

Going from CC(CN1CCN(C)CC1)NC(=O)c1cc(Cl)c2c(c1)OCO2 (configuration not stated) to Cc1cc(Cl)ccc1S(=O)(=O)NCC(C)N1CCN(C)CC1 (configuration not stated), the “Percent Effect” value rises from -52.56% to 0.8605%.

Compared with Cn1cc(CN2CC[C@@H]3[C@@H](CCC(=O)N3CC3CCNCC3)C2)cn1, CCn1cc(CN2CCN(C)C3(CCC(=O)N(CC4CC4)CC3)C2)cn1 (configuration not stated) is higher in “Percent Effect” value: -8.948% for the first, 0.5097% for the second.

Compared with CCn1cc(CN2CCCC(c3[nH]ncc3S(C)(=O)=O)C2)cn1 (configuration not stated), CCn1cc(CN2CCC(c3[nH]ncc3S(C)(=O)=O)C2)cn1 (configuration not stated) is higher in “Percent Effect” value: 1.783% for the first, 105.5% for the second.

First: CCCn1cc(CN2CCC(c3[nH]ncc3S(C)(=O)=O)C2)cn1 (configuration not stated)
Second: COc1ncc(CN2CCCC(c3[nH]ncc3S(C)(=O)=O)C2)cn1 (configuration not stated)
The “Percent Effect” value of the first is higher: 113% for the first, 102.2% for the second.

First: CN(C)S(=O)(=O)N1CC[C@@H]2CN(Cc3cnn(C)c3)C[C@@H]2C1
Second: CCC[C@@H]1CN(Cc2cnc3c(S(C)(=O)=O)cnn3c2)C[C@H]1N(C)C
The “Percent Effect” value of the first is higher: -2.262% for the first, -11.35% for the second.

First: CS(=O)(=O)c1ncc(CN2CCN3CCCC3C2)n1CC1CCCCC1 (configuration not stated)
Second: CC1CCN(Cc2cnc(S(=O)(=O)CC3CC3)n2CC2CCCO2)CC1 (configuration not stated)
The “Percent Effect” value of the first is lower: 0.5285% for the first, 3.735% for the second.

Going from COc1cc(Br)c(S(=O)(=O)NC(=O)C(C)OC)cc1OC (configuration not stated) to COc1cc(CN(C)C(=O)Nc2cc(C)on2)ccc1SC, the “Percent Effect” value falls from 2.536% to -6.064%.

Compared with Cc1cc(C(=O)N2C[C@H]3CC[C@@H]2CN(Cc2ccccn2)C3)nc(C)n1, Cc1cc(N2CCC(n3cc(CN4CCNCC4)nn3)CC2)ccn1 is higher in “Percent Effect” value: -8.906% for the first, -4.274% for the second.

First: Cc1ccc(F)c(S(=O)(=O)NCc2[nH]ncc2Br)c1
Second: Cc1ccc(F)c(N2CCCC(NS(=O)(=O)CCCF)C2=O)c1 (configuration not stated)
The “Percent Effect” value of the first is lower: -8.756% for the first, -1.757% for the second.

Going from CCn1nc(CC(C)C)cc1C(=O)N1CC(N2CCCCC2C)C1 (configuration not stated) to CC(C)N1CCC(N2CCCC(C(=O)NCC3(O)CCCCC3)C2)CC1 (configuration not stated), the “Percent Effect” value falls from 1.245% to 0.6612%.

Compared with CC(CCS(C)(=O)=O)NC(=O)NCc1ccc2c(c1)CCC2 (configuration not stated), CS(=O)(=O)NCC1(c2ccccc2Br)CC1 is lower in “Percent Effect” value: 5.194% for the first, 1.161% for the second.

First: Cc1ccc2c(c1)nc1n2[C@@H](CNC(=O)c2cncnc2)COC1
Second: Cc1nc(CNCC2COCc3c(-c4ccoc4)nnn3C2)cs1 (configuration not stated)
The “Percent Effect” value of the first is lower: -17.88% for the first, -8.682% for the second.

Compared with Cc1noc(C)c1CNCC1COCc2c(-c3ccoc3)nnn2C1.O=C(O)C(F)(F)F (configuration not stated), O=C(O)C(F)(F)F.c1csc(CNCC2COCc3c(-c4ccoc4)nnn3C2)n1 (configuration not stated) is higher in “Percent Effect” value: -8.022% for the first, 7.766% for the second.

Compared with Cn1nccc1-c1nnn2c1COCC(CNC1CCOCC1)C2.O=C(O)C(F)(F)F.O=C(O)C(F)(F)F (configuration not stated), Cn1nccc1-c1nnn2c1COCC(CNCC1CC1)C2.O=C(O)C(F)(F)F.O=C(O)C(F)(F)F (configuration not stated) is higher in “Percent Effect” value: 88.78% for the first, 95.94% for the second.

Going from c1csc(CNCC2COCc3c(-c4ccsc4)nnn3C2)n1 (configuration not stated) to Fc1cccc(-c2nnn3c2COCC(CNCc2nccs2)C3)c1.O=C(O)C(F)(F)F (configuration not stated), the “Percent Effect” value falls from -12.98% to -16.94%.

First: CN(C)CCNCC1COCc2c(-c3ccnn3C)nnn2C1 (configuration not stated)
Second: O=C(NCC1COCc2c(-c3ccncc3)nnn2C1)[C@H]1CCCO1.O=C(O)C(F)(F)F (some centres not stated)
The “Percent Effect” value of the first is higher: 97.42% for the first, 13.14% for the second.

First: CC(C)N(Cc1cccnc1)C(=O)CNc1ccc(C#N)cc1
Second: C[C@@H](NCc1cccc(Cl)c1)c1onc(-c2ccccc2)c1C(=O)O
The “Percent Effect” value of the first is lower: -12.71% for the first, -2.837% for the second.

Going from O=C(Nc1cnccn1)[C@@H]1CC[C@@H]2[C@@H](CCN2Cc2nccs2)O1.O=C(O)C(F)(F)F to O=C(Nc1cnccn1)[C@H]1CC[C@@H]2[C@@H](CCN2Cc2ccccn2)O1.O=C(O)C(F)(F)F, the “Percent Effect” value falls from 114.9% to 79.42%.

Compared with Cc1ncccc1NC(=O)[C@@H]1CC[C@@H]2[C@@H](CCN2Cc2cnn(C)c2)O1.O=C(O)C(F)(F)F.O=C(O)C(F)(F)F.O=C(O)C(F)(F)F, Cc1csc(CN2CC[C@H]3O[C@H](C(=O)Nc4cccnc4)CC[C@H]32)n1.O=C(O)C(F)(F)F.O=C(O)C(F)(F)F is higher in “Percent Effect” value: -6.669% for the first, 273.2% for the second.

First: O=C(NCc1ccccn1)[C@@H]1CC[C@@H]2[C@@H](CCN2c2ncc(F)cn2)O1.O=C(O)C(F)(F)F.O=C(O)C(F)(F)F
Second: Cc1cccc(CN2CC[C@H]3O[C@H](C(=O)Nc4cnccn4)CC[C@H]32)n1.O=C(O)C(F)(F)F.O=C(O)C(F)(F)F
The “Percent Effect” value of the first is lower: 7.451% for the first, 108.3% for the second.

Compared with Cn1cc(CN2CC[C@H]3O[C@H](C(=O)NC4CC4)CC[C@H]32)c2ccccc21.O=C(O)C(F)(F)F, O=C(NC1CCC1)[C@@H]1CC[C@@H]2[C@@H](CCN2CCc2ccccc2)O1.O=C(O)C(F)(F)F is lower in “Percent Effect” value: -3.833% for the first, -17.29% for the second.

Going from CC(C)NC(=O)[C@@H]1CC[C@@H]2[C@@H](CCN2Cc2ccc3ccccc3n2)O1.O=C(O)C(F)(F)F to O=C(NCc1ccco1)[C@H]1CC[C@@H]2[C@@H](CCN2Cc2nccs2)O1.O=C(O)C(F)(F)F, the “Percent Effect” value rises from -12.2% to 5.491%.

First: O=C(c1cc[nH]n1)N(Cc1cccc(O)c1)CC1CC1
Second: O=C(O)C(F)(F)F.O=C(c1ccccn1)N1CCn2cnc(COCC3CC3)c2C1
The “Percent Effect” value of the first is lower: -5.824% for the first, 22.66% for the second.

First: CN1CCCCC12CCN(c1nncs1)CC2.O=C(O)C(F)(F)F
Second: Cn1c2c(ccc1=O)CCN(Cc1ccoc1)CC2.O=C(O)C(F)(F)F
The “Percent Effect” value of the first is lower: -22.78% for the first, 97.4% for the second.

First: CCCN1CCc2[nH]nc(C(=O)N3CCNC(=O)C3)c2C1.O=C(O)C(F)(F)F.O=C(O)C(F)(F)F
Second: O=C(O)C(F)(F)F.O=C(O)C(F)(F)F.O=c1ccc2c(n1Cc1cccnc1)CCN(CC1CCOC1)CC2 (configuration not stated)
The “Percent Effect” value of the first is higher: -12.08% for the first, -12.29% for the second.

Compared with Cc1nnc(C2Cc3ccccc3CN2Cc2c(C)noc2C)o1 (configuration not stated), Cc1noc(CN2Cc3ccccc3CC2c2nnc(C)o2)n1 (configuration not stated) is lower in “Percent Effect” value: 100.9% for the first, 1.632% for the second.

First: Cc1nnc(C2Cc3ccccc3CN2Cc2nc(C3CC3)no2)o1 (configuration not stated)
Second: CCc1nnc(C2Cc3ccccc3CN2Cc2nc(C3CC3)no2)o1 (configuration not stated)
The “Percent Effect” value of the first is higher: -2.569% for the first, -3.635% for the second.

Going from Cc1nnc(C2Cc3ccccc3CN2Cc2nc(C(C)C)no2)o1 (configuration not stated) to CCc1nnc(C2Cc3ccccc3CN2Cc2nc(C)no2)o1 (configuration not stated), the “Percent Effect” value falls from 134.6% to 88.09%.

Going from CCc1nnc(C2Cc3ccccc3CN2Cc2cc(C)no2)o1 (configuration not stated) to Cc1cc(CN2Cc3ccccc3CC2c2nnc(C)o2)on1 (configuration not stated), the “Percent Effect” value rises from -1.172% to 1.784%.

Going from Cc1cc(CN2Cc3ccccc3CC2c2nnc(C)o2)no1 (configuration not stated) to CCc1nnc(C2Cc3ccccc3CN2Cc2cc(C)on2)o1 (configuration not stated), the “Percent Effect” value falls from 108.3% to 6.832%.

First: Cc1noc(C)c1CN1CCCC1C(=O)OCc1ccccc1 (configuration not stated)
Second: O=C1NC(c2ccccc2)=N[C@@]12CC[C@@H]1CN(Cc3nccs3)C[C@@H]12
The “Percent Effect” value of the first is higher: 4.096% for the first, -1.68% for the second.

First: Cc1nnc(C2Cc3ccccc3CN2Cc2ncc(C(C)(C)C)o2)o1 (configuration not stated)
Second: COCc1ncn2c1CN(C(=O)c1cnc3ccccc3c1)CC2
The “Percent Effect” value of the first is lower: 21.52% for the first, 79.69% for the second.

Compared with COCc1ncn2c1CN(C(=O)C1CC=CC1)CC2, Cc1ccc(C(=O)N2CCn3cnc(COCC4CC4)c3C2)cn1.O=C(O)C(F)(F)F is higher in “Percent Effect” value: -12.78% for the first, -1.031% for the second.

Compared with COCc1ncn2c1CN(C(=O)c1cccc3cccnc13)CC2.O=C(O)C(F)(F)F, COCc1ncn2c1CN(C(=O)c1ccc3ccccc3n1)CC2.O=C(O)C(F)(F)F is lower in “Percent Effect” value: 103% for the first, 86.38% for the second.

Going from COCc1ncn2c1CN(S(=O)(=O)Cc1ccc(C)cc1)CC2.O=C(O)C(F)(F)F to COCc1cnc2n1CCN(C(=O)c1ccc3ccccc3n1)C2C.O=C(O)C(F)(F)F (configuration not stated), the “Percent Effect” value falls from 14.75% to -39.11%.

Going from O=C(CN1CCOc2ccc(Cl)cc21)NCCCn1ccnc1 to O=C(O)C1CCN(C[C@H]2CC[C@@H](Cc3ccc4c(c3)OCO4)O2)CC1, the “Percent Effect” value falls from 9.044% to 4.381%.

Compared with CN(C(=O)OC(C)(C)C)C1CCN(C(=O)c2ccc(Cl)o2)C1 (configuration not stated), O=C(O)C(F)(F)F.O=C(O)C(F)(F)F.O=c1ccc2c(n1Cc1cccnc1)CCN(C1CCOC1)CC2 (configuration not stated) is higher in “Percent Effect” value: -6.554% for the first, 2.129% for the second.

First: CCS(=O)(=O)c1ncc(CN(C)Cc2ccccn2)n1CCOC
Second: COCCn1c2c(ccc1=O)CCN(Cc1ccoc1)CC2
The “Percent Effect” value of the first is lower: -6.84% for the first, 106.6% for the second.

First: Cc1noc(NS(=O)(=O)c2ccc(Cl)s2)c1C
Second: CCC(C)Oc1cc(C(=O)Nc2nccs2)ccn1 (configuration not stated)
The “Percent Effect” value of the first is lower: -16.85% for the first, -12.97% for the second.

Going from COc1ccc2c(c1)C1(CCN(Cc3ccoc3)CC1)N(C)CC2 to COCC1c2c(cnn2C)CCN1Cc1ccoc1 (configuration not stated), the “Percent Effect” value rises from -15.48% to -6.273%.

Going from O=C(O)C(F)(F)F.O=C(O)C(F)(F)F.O=c1ccc2c(n1CCN1CCCC1)CCN(Cc1ccoc1)CC2 to O=C(O)C(F)(F)F.O=C(O)C(F)(F)F.O=c1ccc2c(n1Cc1ccncc1)CCN(Cc1ccoc1)CC2, the “Percent Effect” value rises from -0.3339% to 96.18%.

With O=C(O)C(F)(F)F.O=C(O)C(F)(F)F.O=c1ccc2c(n1Cc1cccnc1)CCN(Cc1ccoc1)CC2 the “Percent Effect” value was 110%.
